DT40 TDP1 no CPT: qHTS for Inhibitors of human tyrosyl-DNA phosphodiesterase 1 (TDP1): qHTS in cells in absence of CPT | DT40 Tdp1-/- hTDP1 cells, no CPT, ATP luminescence, 48 h | Potency, µM (top dose mostly 46.2 µM), without a hit: top-dose activity change, negative = growth inhibition, most hits filed as inhibitors | 420,000 tested, 15% active | AID 686978, 2013; note: potency is the fitted concentration of half-maximal effect; nearly all actives have a fitted effect of over 55% in size
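Chicken DT40 Tdp1-/- cells complemented with human TDP1, screened without camptothecin (DMSO vehicle only), 400 cells/well. Compounds pin-transferred, cells incubated at 37 °C for at least 48 hr. Growth read as ATP-dependent luminescence (CellTiter-Glo, 30 min at RT).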
ALOX12 inh: blocks human arachidonate 12S-lipoxygenase; Potency, µM (series often up to 108 µM), inactives show top-dose activity change, negative = inhibition, usual class: inhibitors; 580,000 tested, 1.1% active; AID 1671190; purified 12hLO, xylenol orange hydroperoxide absorbance; note: potency is the fitted concentration of half-maximal effect
Target sequence (P18054 whole entry, looked up): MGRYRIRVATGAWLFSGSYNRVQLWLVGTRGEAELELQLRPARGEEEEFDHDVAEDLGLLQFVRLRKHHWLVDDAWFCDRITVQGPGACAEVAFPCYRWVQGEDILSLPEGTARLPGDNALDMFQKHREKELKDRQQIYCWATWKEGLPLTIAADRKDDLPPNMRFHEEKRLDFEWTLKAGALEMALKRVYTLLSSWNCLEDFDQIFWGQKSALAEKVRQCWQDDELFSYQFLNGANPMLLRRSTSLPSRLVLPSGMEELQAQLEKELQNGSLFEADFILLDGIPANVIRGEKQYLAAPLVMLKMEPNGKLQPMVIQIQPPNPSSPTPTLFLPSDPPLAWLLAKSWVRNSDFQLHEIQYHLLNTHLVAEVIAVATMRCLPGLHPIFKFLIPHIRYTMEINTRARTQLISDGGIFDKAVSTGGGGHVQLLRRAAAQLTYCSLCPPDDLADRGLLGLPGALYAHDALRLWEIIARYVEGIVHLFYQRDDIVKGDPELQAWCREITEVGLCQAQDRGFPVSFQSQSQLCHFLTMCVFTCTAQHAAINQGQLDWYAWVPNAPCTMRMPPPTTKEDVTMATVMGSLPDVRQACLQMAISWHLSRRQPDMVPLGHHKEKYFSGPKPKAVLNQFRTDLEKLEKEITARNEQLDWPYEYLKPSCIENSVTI
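Hydroperoxide product was detected by ferrous iron/xylenol orange as the 573 to 405 nm absorbance ratio. Arachidonic acid at 40 uM (final) was turned over for 30 min at room temperature by 150 nM human 12hLO, pH 7.0 Hepes buffer, after 15 min compound preincubation.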
DT40 TDP1 CPT: DT40-hTDP1 cell growth loss with CPT | Potency, µM (highest dose often 46.2 µM), for the others: at the highest dose activity change, negative = growth inhibition, usual class: inhibitors | chicken DT40 Tdp1-/-;hTDP1 cells + 20 nM CPT, ATP luminescence, 48 h | AID 686979 | 420,000 tested, 12% active; note: potency is the fitted concentration of half-maximal effect; nearly all actives have a fitted effect of over 55% in size
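Cell growth measured by CellTiter-Glo luminescence after a minimum 48 h, 37 C compound exposure with 20 nM CPT in Tdp1-knockout DT40 cells stably expressing hTDP1, seeded 400/well; qHTS titration format.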
HT1080 IDH1KD tx: kills HT-1080 cells with IDH1 knockdown; HT-1080 IDH1 knockdown viability, ATP luminescence, 48 h; Potency, µM (highest dose often 46.1 µM), for the others: at the top dose activity, negative = toxicity, most hits filed as cytotoxic; 360,000 tested, 2% active; AID 686971;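 note: potency is the fitted concentration of half-maximal effect; 0% = DMSO wells and -100% = cell-free medium wells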
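Luminescent ATP read-out (CellTiter-Glo, 10 min at room temperature) after 48 h compound exposure at 37 °C gave viability of IDH1-knockdown HT-1080 cells. Activity was normalised to DMSO and cell-free wells, then fitted as concentration-response curves.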
HT1080-NT tox: kills 2HG-producing HT-1080-NT fibrosarcoma cells; HT-1080-NT fibrosarcoma viability, CellTiter-Glo ATP luminescence, 48 h; Potency, µM (top dose mostly 46.1 µM), for inactives: at the highest dose activity, negative = less viability, most hits filed as cytotoxic; 360,000 tested, 1.6% active; AID 686970;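 note: NT is the 2HG producing partner of a matched IDH1 knockdown line; potency is the fitted concentration of half-maximal effect; 0% = DMSO-treated cells and -100% = media-only wells without cells; nearly all actives have a fitted effect of over 55% in size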
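Viability of the 2HG-overproducing fibrosarcoma line after 48 hours of compound exposure at 37 degrees C was determined by luminescence with CellTiter-Glo, and concentration-effect curves were then fitted and categorized.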
IL1B secr inh: blocks inflammasome-driven IL-1 beta release; THP-1 LPS/ATP IL-1B secretion, AlphaLISA, 16 h; hits give low values; activity change, % at 57.5 µM; 360,000 tested, 4.7% active; in the data active = activity change below about -50%; inconclusive = mostly about -30% to -49%
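THP-1 cells pretreated 1 hr with compounds (up to 57.5 uM final), then stimulated with LPS (250 ng/mL final) plus ATP (1.25 mM final); secreted IL-1B measured by AlphaLISA after 16 hr, decreased signal indicating inhibition.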
An asterisk follows results filed as active; ? = inconclusive; . = no result given; ! = repeats disagree; [ ] = another dose, or the depositor's remark. The full list was thinned out, with hits kept by preference. Unless noted, calls come from the whole dose curve; as a rule, active = well fitted curve in the direction sought with a large enough effect; inconclusive = small, poorly fitted or top-dose-only effect, or another doubt; inactive = no such curve, though single readings can be large; an effect the other way counts as inactive or inconclusive. Unless noted, % is set by controls: 0 for no effect and ±100 for the full control effect.

SMILES | DT40 TDP1 no CPT | ALOX12 inh | DT40 TDP1 CPT | HT1080 IDH1KD tx | HT1080-NT tox | IL1B secr inh
COc1ccc(C(=O)NCc2cccnc2)cc1C(=O)NCc1cccnc1 | -2.6% | 32.8% | 17.9% | -6.3% | 22.8% | 27.8
Cc1nn(-c2cccc(Cl)c2)c(Cl)c1/C=N/NC(=O)c1cccs1 | 13µM* | 0.9% | 16.4µM* | ? | -1.8% | -2.2
O=C(CSc1nnc(NC(=O)c2ccco2)s1)NCc1ccc2c(c1)OCO2 | 18.4µM* | 22.6% | -25.2% | -2.6% | -6.7% | -5.3
O=C(NC1CC(=O)N(c2ccc(Cl)cc2)C1)c1cc2ccccc2o1 (stereo not drawn) | -18.9% | -18.3% | -0.9% | . | . | .
Cc1c(C(=O)NCCC2=CCCCC2)oc2ccc(S(=O)(=O)N3CCOCC3)cc12 | 20.6µM* | 43.0% | ? | -28.2% | -9.2% | ?
Cc1ccc2c(NCc3ccco3)nc(NC(C)C)nc2c1 | ? | ? | ? | 18.4µM* | 25.9µM* | -111.4*
CC(=O)NCc1ccc(-c2nc(-c3cccc(C)c3)sc2C)s1 | . | -5.4% | . | . | . | .
Cc1ccccc1S(=O)(=O)NC(=O)C1(C)CCN1C(=O)CC(c1ccccc1)c1ccccc1 (stereo not drawn) | 5.8µM* | -4.0% | 5.8µM* | -0.9% | 5.5% | 26.4
O=C(Cc1cccc([N+](=O)[O-])c1)Nc1ccccc1 | 1.5% | ? | 5.0% | 0.6% | 2.3% | -6.7
O=C(Nc1cccc([N+](=O)[O-])c1)Nc1ccc2c(c1)CCC2 | ? | -19.3% | 20.6µM* | ? | -20.8% | ?
Cc1ccc(S(=O)(=O)N(C)C[C@H]2Oc3ccc(NC(=O)C4CCCCC4)cc3C(=O)N([C@H](C)CO)C[C@H]2C)cc1 | 20.6µM* | ? | 25.9µM* | ? | ? | -68.6*
O=C(CC(Cc1ccccc1)c1ccco1)NCc1ccco1 (stereo not drawn) | -14.7% | 60.2% | 4.9% | 9.5% | 9.4% | -12.6
NC(=O)c1ccsc1NC(=O)C1CCN(S(=O)(=O)c2cccs2)CC1 | ? | -10.9% | -27.3% | -10.4% | -7.7% | -10.2
COc1cccc(/C=N/Nc2snc(SC)c2C#N)c1 | -31.5% | 0.0% | -16.7% | ? | ? | 0.0
COc1ccc(C)c2sc(N3CCN(C(=O)c4ccco4)CC3)nc12 | 18.4µM* | -28.7% | 18.4µM* | . | . | .
COc1ccc(CSc2nc3ccncc3n2CC(=O)Nc2cc(C)cc(C)c2)cc1 | 16.4µM* | -28.6% | ? | . | . | .
O=C(N/N=C/c1cc(Br)ccc1O)C(c1ccncc1)N1CCOCC1 (stereo not drawn) | 8.2µM* | -5.9% | 4.11µM* | ? | -18.3% | 89.7
O=C(Nc1cccc(S(=O)(=O)N2CCOCC2)c1)c1cccc(S(=O)(=O)N2CCCC2)c1 | -29.9% | 7.6% | -13.1% | -1.0% | 5.2% | 33.4
O=C(NC(NNc1ccc([N+](=O)[O-])cc1)(C(F)(F)F)C(F)(F)F)c1ccc(Cl)cc1 | 29.1µM* | 35.5µM* | ? | ? | -15.9% | ?
CCOc1ccc(C(=O)NC(=S)Nc2ccccc2N2CCOCC2)cc1Br | 16.4µM* | 25.1µM* | ? | -0.4% | -1.9% | -13.7
CCCCCn1cc2c(c1-c1ccc(Cl)cc1)c(=O)n(C)c(=O)n2C | 16.4µM* | -5.6% | 16.4µM* | . | . | .
Cn1cc(CN2CCCC(COc3ccccc3C(=O)N3CCCC3)C2)c2ccccc21 (stereo not drawn) | . | -13.3% | . | . | . | .
CCCn1cc(C2CCN(S(=O)(=O)c3c(Cl)cccc3Cl)CC2)c2ccccc21 | . | 38.6% | . | . | . | .
CNC[C@@H]1OCc2ccccc2-c2c(n(C)c3ccccc23)C(=O)N([C@@H](C)CO)C[C@@H]1C | . | 18.7% | . | . | . | .
COc1ccc(NC(=O)C2CCN(S(=O)(=O)c3ccc(Br)s3)CC2)cc1OC | -26.0% | -1.6% | -5.3% | 1.2% | -14.4% | -11.0
COc1ccc(-c2cnc(N)nc2-c2ccc(OCc3ccccc3F)cc2O)cc1OC | . | -13.1% | . | . | . | .
O=C1C2CCCCN2C(=O)N1CCCN1CCN(c2cccc(C(F)(F)F)c2)CC1 (stereo not drawn) | -25.5% | ? | -25.8% | 3.2% | 3.5% | 32.0
